Here are results for 26 compounds from PubChem BioAssay AID504452 (The Scripps Research Institute Molecular Screening Center, 2011).

The source made the active and inactive calls. Rule as the data show it: active = activation above about 85%; inactive = the rest.

For this assay, the target named is Peroxisome proliferator-activated receptor gamma (Homo sapiens) (UniProt P37231). As to the kind of experiment: partial agonism at human PPARgamma receptor – cell-based, luciferase reporter, luminescence, primary screen (AID 504452).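 Also: Cos-1 cells carrying PPARgamma and a response element luciferase reporter.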 The conditions noted are these: cell-based PPARg luciferase reporter, at 5 µM, stronger effect = higher value; activation (% of full agonist control): measured here: relative to full agonist control. On the technique in general: A reporter such as luciferase makes a cellular process visible.
Chain of Peroxisome proliferator-activated receptor gamma (Homo sapiens) (P37231 whole entry, looked up): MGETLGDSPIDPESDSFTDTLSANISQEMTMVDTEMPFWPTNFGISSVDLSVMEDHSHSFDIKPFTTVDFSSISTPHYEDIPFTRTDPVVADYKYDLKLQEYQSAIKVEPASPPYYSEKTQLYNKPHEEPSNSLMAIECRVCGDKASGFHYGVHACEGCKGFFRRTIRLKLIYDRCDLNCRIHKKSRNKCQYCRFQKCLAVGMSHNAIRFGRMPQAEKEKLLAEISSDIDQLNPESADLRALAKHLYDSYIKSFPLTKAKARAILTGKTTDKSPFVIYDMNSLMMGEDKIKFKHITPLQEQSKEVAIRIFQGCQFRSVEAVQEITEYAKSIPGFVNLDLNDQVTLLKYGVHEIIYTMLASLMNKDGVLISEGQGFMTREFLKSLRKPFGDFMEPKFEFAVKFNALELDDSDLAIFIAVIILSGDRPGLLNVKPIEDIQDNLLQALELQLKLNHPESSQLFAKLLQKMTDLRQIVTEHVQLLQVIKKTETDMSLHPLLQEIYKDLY
As to `O=C(Nc1ccccc1Cl)C(=O)c1cn(CC(=O)N2CCOCC2)c2ccccc12`, the activation (% of full agonist control) came out at 50.5% and the activation (% of partial agonist control) was 112% (active).

Take `O=C1CC(NS(=O)(=O)c2ccc3ccccc3c2)CN1c1ccccc1` (configuration not stated): the activation (% of full agonist control) was found to be 31.7% and the activation (% of partial agonist control) is 70.2% (inactive).

Turning to `O=C(Cc1c(C(=O)O)[nH]c2ccccc12)Nc1ccc2c(c1)OCO2`, the activation (% of partial agonist control) is 17.6% (inactive) and the activation (% of full agonist control) turned out to be 7.95%.

Turning to `COc1cc(C2/C(=C(/O)c3ccccc3)C(=O)C(=O)N2c2ccccn2)ccc1O` (configuration not stated), the activation (% of partial agonist control) is 57.6% (inactive) and the activation (% of full agonist control) amounted to 26%.

On to `COC(=O)c1cc(C(=O)N2CCN(c3cccc(Cl)c3)CC2)cc([N+](=O)[O-])c1`, for which the activation (% of full agonist control) was 27% and the activation (% of partial agonist control) is 59.7% (inactive).

In the case of `CN(C)c1ccc(C(CNS(=O)(=O)c2cccc([N+](=O)[O-])c2)N2CCOCC2)cc1` (configuration not stated), the activation (% of full agonist control) was found to be 31.9% and the activation (% of partial agonist control) is 70.6% (inactive).

`O=C(Cc1ccccc1)n1nc(-c2ccco2)nc1SCc1ccccc1`: the activation (% of partial agonist control) is 81.8% (inactive) and the activation (% of full agonist control) was determined as 37%.

As to `c1ccc(CCN2CN(CCCN3CCOCC3)c3nc4ccccc4n3C2)cc1`, the activation (% of partial agonist control) is 54.4% (inactive) and the activation (% of full agonist control) stood at 24.6%.

Turning to `COC(=O)c1ccc(NC(=O)C(=O)c2cn(CC(=O)N3CCOCC3)c3ccccc23)cc1`, the activation (% of partial agonist control) is 71.1% (inactive) and the activation (% of full agonist control) amounted to 32.1%.

Turning to `O=C(c1nc2ccccn2c1CN1CCCC(O)C1)N1CCN(C2CCCCC2)CC1` (configuration not stated), the activation (% of partial agonist control) was 103% (active) and the activation (% of full agonist control) amounted to 46.4%.

Consider `Cc1cc(N2C(=O)C(O)=C(C(=O)c3cccs3)C2c2cccc(Br)c2)no1` (configuration not stated), for which the activation (% of partial agonist control) was 101% (active) and the activation (% of full agonist control) was 45.7%.

In the case of `Cc1ccc(OCC(=O)Nc2ccc(N3CCN(C(=O)c4ccco4)CC3)cc2)cc1`, the activation (% of partial agonist control) is 69.5% (inactive) and the activation (% of full agonist control) was 31.4%.

For the compound `COc1cc(CN2CCCC(N3CCN(c4ccc(F)cc4)CC3)C2)ccc1F` (configuration not stated), the activation (% of partial agonist control) is 69% (inactive) and the activation (% of full agonist control) is 31.2%.

For `COc1ccc2c(c1)c(CCN1C(=O)c3ccccc3C1=O)cn2C(=O)c1ccco1`, the activation (% of partial agonist control) is 60.4% (inactive) and the activation (% of full agonist control) turned out to be 27.3%.

For `O=C(CC(C(=O)N1CCc2ccccc21)n1ccnc1)NCc1ccccc1` (configuration not stated), the activation (% of partial agonist control) was 31.2% (inactive) and the activation (% of full agonist control) was determined as 14.1%.

Take `Cc1ccc2nc(N3C(=O)C(O)=C(C(=O)c4ccco4)C3c3ccc(O)cc3)sc2c1` (configuration not stated): the activation (% of partial agonist control) is 90.5% (active) and the activation (% of full agonist control) is 40.9%.

Turning to `O=C(Nc1cc(F)ccc1F)C1CCCN(c2ncnc3c2nc2n3CCCCC2)C1` (configuration not stated), the activation (% of full agonist control) was 32.1% and the activation (% of partial agonist control) is 71% (inactive).

Regarding `COc1ccc(C=NNS(=O)(=O)c2ccc(F)cc2)cc1COc1cc(F)ccc1[N+](=O)[O-]`, the activation (% of partial agonist control) was 95% (active) and the activation (% of full agonist control) was 42.9%.

For `O=C(NCC(c1ccco1)N1CCc2ccccc2C1)c1cccc(F)c1` (configuration not stated), the activation (% of full agonist control) amounted to 33.4% and the activation (% of partial agonist control) is 74% (inactive).

For `COc1ccc(-c2ccc(CCC(=O)O)n2CC(=O)Nc2ccccc2C)cc1`, the activation (% of partial agonist control) is 77.7% (inactive) and the activation (% of full agonist control) worked out at 35.1%.

Turning to `COc1ccc(N2C(=O)C(CN3CCN(C)CC3)C2c2ccccc2)cc1` (configuration not stated), the activation (% of full agonist control) was 31.9% and the activation (% of partial agonist control) is 70.6% (inactive).

Consider `Cc1nc2ncccn2c1-c1csc(Nc2cccc(C(=O)O)c2)n1`, for which the activation (% of partial agonist control) is 74.2% (inactive) and the activation (% of full agonist control) stood at 33.5%.

Consider `Cc1ccc(/C(O)=C2/C(=O)C(=O)N(c3ccccn3)C2c2cccc([N+](=O)[O-])c2)cc1` (configuration not stated), for which the activation (% of full agonist control) is 34.1% and the activation (% of partial agonist control) was 75.6% (inactive).

As for `Cc1cccc(N2CCN(C(=O)c3cccc(N4C(=O)C5CC=CC(C)C5C4=O)c3)CC2)c1C` (configuration not stated), the activation (% of full agonist control) amounted to 16.4% and the activation (% of partial agonist control) was 36.3% (inactive).

Take `O=C(CC1C(=O)Nc2ccccc2N1CC(=O)N1CCCC1)Nc1ccc(Br)cc1` (configuration not stated): the activation (% of full agonist control) worked out at 37% and the activation (% of partial agonist control) is 81.9% (inactive).

Turning to `Cc1nc2ccccn2c1/C(O)=C1\C(=O)C(=O)N(CCN2CCOCC2)C1c1ccncc1` (configuration not stated), the activation (% of partial agonist control) was 58.1% (inactive) and the activation (% of full agonist control) came out at 26.2%.
